Mot1-301 SUMO – yeast Mot1-301 growth rescue at high temperature, primary screen, SUMOylation pathway inhibitor project, S. cerevisiae, ATP luminescence, 38.5C; S. cerevisiae Mot1-301 growth rescue; percent above DMSO median, 100 means doubled; hit rate 1% among 320,000; growth rescue, % at 18.8 µM;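 active = every valid replicate shows activation above 250% relative to neutral control wells; inactive = the rest, any valid replicate at or below 250%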;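 note: OY570 slx delta 5 strain wells were the positive control but not used for scaling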
Cardio protect – cardioprotection against H2O2-induced cell death, primary screen, uHTS, H9c2 cells, ATPLite luminescence; H9c2 cardiomyocytes, H2O2 injury protection, 2 h; protection from H2O2 cell death, % at 20 µM; AID 588492, 2011; hit rate 0.63% among 360,000;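 active = compounds giving at least 50% protection of heart cells from peroxide-induced death in the single-dose screen, raw or plate-pattern-corrected value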;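 note: 0% = DMSO wells with peroxide and 100% = DMSO wells without peroxide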
AHR act – AHR activators, primary screen, cell-based, luminescence, luciferase reporter, human | Aryl hydrocarbon receptor (Homo sapiens), P35869 | AHR-responsive luciferase reporter cells | activation, % at 5 µM | hit rate 2.5% among 320,000; in the data active = activation above about 47%;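 note: 0% = vehicle wells and 100% = reference agonist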
AI-2 QS mod – Vibrio harveyi AI-2 quorum sensing modulators, primary screen, JMH597 strain, luminescence/OD600 ratio | Vibrio harveyi JMH597 AI-2 luminescence/OD600 ratio, 9 h; stronger effect = lower value; strain lacks LuxN and CqsS sensors; 0 = neutral-control median | activity change, % at 7.5 µM | hit rate 0.4% among 300,000; in the data active = activity change below about -75%, passing the limit was not always enough; inconclusive = no clear call, values can overlap the other calls;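 note: luminescence divided by OD600 gain over 9 h not by final OD600 alone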
NR3A LBD binder – binders of NR3A ligand-binding domain, primary screen, biophysical, differential scanning fluorimetry, uHTS; AID 1259313, 2017; NR3A LBD differential scanning fluorimetry, Tm shift; 0% = protein alone, 100% = glycine-bound protein; Tm shift relative to glycine control, % at 25 µM; hit rate 2.5% among 340,000; Glutamate receptor ionotropic, NMDA 3A (GRIN3A) ligand-binding domain;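 active = melting temperature shift of at least 10% of the positive control shift, at one fixed dose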
NTR1 ag – agonists of human NTR1, primary screen, imaging, U2OS cells, beta-arrestin-GFP, high content. Neurotensin receptor type 1 (Homo sapiens), P30989. NTR1-U2OS beta-arrestin-GFP spot imaging, agonist mode. activation, % at 20 µM. hit rate 0.17% among 330,000;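 active = activation at or above 40% of the spot to cytoplasm intensity ratio, with at least 20 cells analyzed; inconclusive = wells under 20 cells, flagged as cytotoxic or low count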;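 note: 0% = DMSO without peptide and 100% = 100 nM NTR1 peptide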
Active calls of the source: *. The list is not random: actives were taken first. Their share in the collection is about 6.2%.

Cc1cccc(NC(=O)CSc2nnc(-c3n[nH]c4ccccc34)o2)c1 was read as Mot1-301 SUMO 4, Cardio protect 0, AHR act 18, AI-2 QS mod 25, NR3A LBD binder 4 and NTR1 ag -1.
Screening COc1ccccc1NC(=O)NC(=O)c1ccccc1 returned Mot1-301 SUMO 6, Cardio protect -13, AHR act 49*, AI-2 QS mod -29, NR3A LBD binder 0 and NTR1 ag 1.
`O=C(CSc1nc(-c2ccc(F)cc2)cs1)Nc1ccccn1` gave Mot1-301 SUMO 1, Cardio protect 1, AHR act -2, AI-2 QS mod 15, NR3A LBD binder 13* and NTR1 ag 0.
CSc1ccc(C2C(C(=O)c3ccco3)=C(O)C(=O)N2c2nnc(SC)s2)cc1 (stereo unspecified) was read as Mot1-301 SUMO -3, Cardio protect 3, AHR act 8, AI-2 QS mod 23, NR3A LBD binder -4 and NTR1 ag 1.
Screening C/C(=N\Nc1nc(Cl)c(Cl)cc1Cl)c1ccc(S(=O)(=O)NCc2ccco2)cc1 returned Mot1-301 SUMO 6, Cardio protect -2, AHR act 49*, AI-2 QS mod 15, NR3A LBD binder 2 and NTR1 ag 10.
For CC(=O)Nc1cccc(Oc2ccc3c(c2)C(=O)NC3=O)c1 the results were Mot1-301 SUMO -13, Cardio protect -16, AHR act 4, AI-2 QS mod 7, NR3A LBD binder -1 and NTR1 ag 0.
Cc1ccc(C(=O)Nc2sc(C)c(C)c2C(=O)c2ccccc2)cc1 was read as Mot1-301 SUMO -1, Cardio protect -10, AHR act -6, AI-2 QS mod 18, NR3A LBD binder 20* and NTR1 ag 7.
Screening CCOc1cc(-c2nc3ccccc3s2)ccc1O returned Mot1-301 SUMO 7, Cardio protect -1, AHR act 2, AI-2 QS mod 14, NR3A LBD binder -25 and NTR1 ag 4.
Cc1ccc(NC(=O)c2cc(C(=O)c3cc(Cl)ccc3O)cn(-c3ccc(C)cc3)c2=O)cc1 was read as Mot1-301 SUMO 2, Cardio protect -13, AHR act 19, AI-2 QS mod 39, NR3A LBD binder 12* and NTR1 ag 7.
Screening COc1cccc(C(=O)N2CCN(c3ccccn3)CC2)c1 returned Mot1-301 SUMO -21, Cardio protect -1, AHR act -2, AI-2 QS mod 21, NR3A LBD binder -1 and NTR1 ag 0.
Screening CC(C)C[C@@H](CN)NC(=O)c1nc[nH]c1C(=O)N[C@@H](CC(=O)O)C(=O)CNC[C@H](C)NC(=O)c1nc[nH]c1C(=O)N[C@@H](CC(=O)O)C(=O)O returned Cardio protect -4 and NR3A LBD binder 0.
For CCOc1ccc(C(=O)Nc2ccc(NC(=O)c3ccccc3)cc2)cc1Br the results were Mot1-301 SUMO 145, Cardio protect 0, AHR act -2, AI-2 QS mod 11, NR3A LBD binder 29* and NTR1 ag 1.
`Cc1nc2cc(Cl)c(Cl)cc2n1-c1ccccn1` gave Mot1-301 SUMO 2, Cardio protect -13, AHR act 12, AI-2 QS mod 17, NR3A LBD binder 1 and NTR1 ag 1.
For CCOC(=O)N=Nc1c2ccccc2c2nc3no[nH]c3nc12 the results were Cardio protect -21, AI-2 QS mod 16, NR3A LBD binder 25* and NTR1 ag 9.
For O=C(c1cccc([N+](=O)[O-])c1)N1CCCC(C(=O)N2CCc3ccccc3C2)C1 (stereo unspecified) the results were Mot1-301 SUMO -48, Cardio protect -1, AHR act 0, AI-2 QS mod -24, NR3A LBD binder 2 and NTR1 ag 0.
`CCCC(C)c1nnc(NC(=O)CN2C(=O)c3ccccc3C2=O)s1` (stereo unspecified) gave Cardio protect -3, AHR act 0, AI-2 QS mod -88*, NR3A LBD binder 4 and NTR1 ag 1.
For COc1ccc(C(=O)NC(=S)Nc2ccc([N+](=O)[O-])cc2C)cc1OC the results were Mot1-301 SUMO 1, Cardio protect -9, AHR act 2, NR3A LBD binder 28* and NTR1 ag 6.
`C(=N\Nc1nc(Nc2ccccc2)nc(N2CCOCC2)n1)/c1c[nH]c2ccccc12` gave Mot1-301 SUMO -29, AHR act 39, AI-2 QS mod 12, NR3A LBD binder 18* and NTR1 ag 15.
For O=C(NNC(=O)c1cc2cc(OC(F)(F)F)ccc2[nH]1)c1cccc(C(F)(F)F)c1 the results were Mot1-301 SUMO -2, Cardio protect -4, AHR act -1, AI-2 QS mod 11, NR3A LBD binder 23* and NTR1 ag -1.
For CC1=CC(=C2C(=O)c3ccccc3C2=O)C=C(C)O1 the results were Mot1-301 SUMO 2, Cardio protect 8, AHR act 7, AI-2 QS mod -1, NR3A LBD binder -5 and NTR1 ag 1.
For COc1cc2oc3cc(C)oc(=O)c3c2cc1OC the results were Mot1-301 SUMO 11, Cardio protect 5, AHR act -4, AI-2 QS mod 16, NR3A LBD binder 16* and NTR1 ag -1.
`Cc1ccc(C(=O)Nc2ccc(S(=O)(=O)NCc3ccco3)cc2)cc1` gave Mot1-301 SUMO 128, Cardio protect -6, AHR act 0, AI-2 QS mod 18, NR3A LBD binder -1 and NTR1 ag 0.
COc1ccc2[nH]c(=O)c(CN(Cc3cccs3)C(=S)Nc3cccc(C)c3)cc2c1 was read as Mot1-301 SUMO 4, Cardio protect 18, AHR act 22, AI-2 QS mod 20, NR3A LBD binder 10* and NTR1 ag 1.
For COc1ccc(NC(=O)NCCc2c[nH]c3ccccc23)c(OC)c1 the results were Mot1-301 SUMO 14, Cardio protect 2, AI-2 QS mod 9, NR3A LBD binder -8 and NTR1 ag 1.
Screening COc1ccc(N2C(=NC(=O)C(C)Oc3ccccc3)SC3CS(=O)(=O)CC32)cc1 (stereo unspecified) returned Mot1-301 SUMO -14, Cardio protect -2, AHR act -2, AI-2 QS mod 6, NR3A LBD binder -3 and NTR1 ag 0.
COc1ccc(CNC(=S)Nc2ccccc2)cc1Cl was read as Mot1-301 SUMO -9, Cardio protect 3, AHR act 0, AI-2 QS mod -37, NR3A LBD binder -4 and NTR1 ag -1.

Screens from PubChem BioAssay.
